Here are results for 22 compounds from PubChem BioAssay (NCATS).

Assay [1] concerns the target Rap guanine nucleotide exchange factor 3 (Homo sapiens) (UniProt O95398). Description: Confirmatory qHTS for agonist of cAMP-regulated guanine nucleotide exchange factor 3 (EPAC1) (AID 1645881).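 Also: EPAC1 catalysed release of BODIPY-GDP from Rap1B seen as fluorescence loss; nearly all actives have a fitted effect of over 75% in size.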
The target of assay [2] is Rap guanine nucleotide exchange factor 4 (Homo sapiens) (UniProt Q8WZA2). Description: Confirmatory qHTS for agonist of cAMP-regulated guanine nucleotide exchange factor 4 (EPAC2) (AID 1645884).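 Also: nucleotide exchange releases bodipy-GDP from Rap1 and this lowers its fluorescence; % is scaled to controls: 0 for no effect and ±100 for the full control effect; nearly all actives have a fitted effect of over 65% in size.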 For orientation: In qHTS, concentration-response curves come from the screen itself.
Rap guanine nucleotide exchange factor 4 (Homo sapiens), sequence (Q8WZA2 whole entry, looked up): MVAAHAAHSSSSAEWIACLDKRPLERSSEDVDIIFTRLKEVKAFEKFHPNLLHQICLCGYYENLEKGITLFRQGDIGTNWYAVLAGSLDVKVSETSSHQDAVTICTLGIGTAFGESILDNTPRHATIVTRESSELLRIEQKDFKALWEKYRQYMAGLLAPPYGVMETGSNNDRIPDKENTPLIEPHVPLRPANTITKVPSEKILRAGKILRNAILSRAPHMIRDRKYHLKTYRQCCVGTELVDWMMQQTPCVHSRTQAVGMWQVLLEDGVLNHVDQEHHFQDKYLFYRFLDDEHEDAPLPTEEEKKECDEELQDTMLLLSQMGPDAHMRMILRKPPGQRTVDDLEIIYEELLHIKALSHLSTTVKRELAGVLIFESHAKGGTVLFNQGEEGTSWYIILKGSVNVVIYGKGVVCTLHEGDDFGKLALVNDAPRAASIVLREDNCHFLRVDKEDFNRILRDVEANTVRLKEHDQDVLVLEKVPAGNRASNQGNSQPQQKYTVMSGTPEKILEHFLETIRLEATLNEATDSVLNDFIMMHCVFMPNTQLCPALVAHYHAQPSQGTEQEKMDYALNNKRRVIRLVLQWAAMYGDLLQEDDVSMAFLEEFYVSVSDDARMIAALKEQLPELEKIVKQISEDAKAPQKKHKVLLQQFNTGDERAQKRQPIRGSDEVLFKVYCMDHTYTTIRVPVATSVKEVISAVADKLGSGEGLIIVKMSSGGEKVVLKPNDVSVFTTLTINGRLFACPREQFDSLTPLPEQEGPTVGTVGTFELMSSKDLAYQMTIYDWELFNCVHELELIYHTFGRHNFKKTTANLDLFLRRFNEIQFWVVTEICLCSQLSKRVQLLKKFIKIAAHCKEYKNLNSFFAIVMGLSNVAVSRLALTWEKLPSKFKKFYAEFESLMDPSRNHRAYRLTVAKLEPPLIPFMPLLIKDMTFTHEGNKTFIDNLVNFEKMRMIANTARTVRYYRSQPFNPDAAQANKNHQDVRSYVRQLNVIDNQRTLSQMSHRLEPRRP
Assay [3] has the same target. The experiment in a line: Confirmatory qHTS for antagonist of cAMP-regulated guanine nucleotide exchange factor 4 (EPAC2) (AID 1645885). Also: nearly all actives have a fitted effect of over 25% in size. Also: potency is read from the fitted curve at half-maximal effect.
Assay [4] deals with Rap guanine nucleotide exchange factor 3 (Homo sapiens) (UniProt O95398). Description: Counterscreen qHTS for agonist of cAMP-regulated guanine nucleotide exchange factor 3 (EPAC1) (AID 1645889). Also: % of control where 0% means no effect; nearly all actives have a fitted effect of over 40% in size. A digest of the protocol: (§1)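 Measured: fluorescence of BODIPY-GDP bound to Rap1B, which falls as exchange proceeds. Conditions include 50 uM competing GDP, 5 and 30 min reads, and a later cAMP challenge for antagonist detection.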
Rap guanine nucleotide exchange factor 3 (Homo sapiens), sequence (O95398 whole entry, looked up): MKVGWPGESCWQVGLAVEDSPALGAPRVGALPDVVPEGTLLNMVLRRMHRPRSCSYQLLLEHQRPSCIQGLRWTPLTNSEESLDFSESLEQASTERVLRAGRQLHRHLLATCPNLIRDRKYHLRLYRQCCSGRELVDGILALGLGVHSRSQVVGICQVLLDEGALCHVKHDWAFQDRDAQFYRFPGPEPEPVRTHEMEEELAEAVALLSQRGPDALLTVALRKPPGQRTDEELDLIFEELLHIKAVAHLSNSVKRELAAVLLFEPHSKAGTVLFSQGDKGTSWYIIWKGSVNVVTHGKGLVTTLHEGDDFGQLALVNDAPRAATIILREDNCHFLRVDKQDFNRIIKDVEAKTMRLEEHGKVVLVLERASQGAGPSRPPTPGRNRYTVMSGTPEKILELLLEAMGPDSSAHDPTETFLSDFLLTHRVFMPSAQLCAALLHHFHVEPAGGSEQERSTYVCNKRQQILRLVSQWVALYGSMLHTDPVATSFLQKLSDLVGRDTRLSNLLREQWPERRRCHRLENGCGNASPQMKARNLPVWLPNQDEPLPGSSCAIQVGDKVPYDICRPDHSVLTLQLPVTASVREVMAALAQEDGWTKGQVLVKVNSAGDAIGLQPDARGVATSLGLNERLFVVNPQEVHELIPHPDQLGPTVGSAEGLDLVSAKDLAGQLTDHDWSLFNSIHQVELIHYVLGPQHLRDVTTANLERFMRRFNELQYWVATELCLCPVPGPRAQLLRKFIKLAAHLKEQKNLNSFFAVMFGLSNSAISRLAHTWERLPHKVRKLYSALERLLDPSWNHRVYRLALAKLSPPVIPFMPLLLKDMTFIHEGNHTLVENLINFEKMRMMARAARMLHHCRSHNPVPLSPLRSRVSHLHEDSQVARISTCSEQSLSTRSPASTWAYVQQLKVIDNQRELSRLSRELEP
Background: A counterscreen serves to expose hits that act by an unwanted route or on another target.

In assay [5] the target is Lysosomal acid glucosylceramidase (Homo sapiens) (UniProt P04062). Description: Glucocerebrosidase-p2 (AID 348; in the data active = potency below about 10 µM; also: potency is read from the fitted curve at half-maximal effect). Conditions: purified GBA, blue fluorogenic substrate, 40 min. A digest of the protocol:
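Normal human glucocerebrosidase (0.2 nM) with blue fluorogenic substrate (80 uM final) in citrate/phosphate pH 5.9 with 10mM sodium taurocholate, 0.01% tween-20; 40 min RT, NaOH/glycine stop; fluorescence Ex 365/Em 440; AC50 from a titration from 0.6 nM upwards.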

A short description of assay [6]: AP1 Signaling Pathway (AID 357; active = well fitted curve in either direction with a large enough effect, not every such curve was filed as active;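 also: ME-180 reporter cells stimulated with EGF at its EC50 level; % is scaled to controls: 0 for no effect and ±100 for the full control effect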). Conditions: ME-180 (cervical carcinoma) AP-1-bla reporter, EGF-induced, beta-lactamase ratio, 5 h; at 7.69 µM (top of the series) unless noted. The gist of the method: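 Beta-lactamase reporter under AP-1 response element, ME-180 background. Stimulus: EC50 EGF. Compound exposure 5 h, 37 °C. Detection: CCF4, 2.5 h RT, 460/530 nm. Values: AC50 from titration.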

The target in assay [7] is Cytochrome P450 1A2 (Homo sapiens) (UniProt P05177). Description: p450-cyp1a2 (AID 410; calls by dose curve; also: potency is read from the fitted curve at half-maximal effect). A digest of the protocol: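 20nM CYP1A2, 100uM Luciferin-ME (=Km), 100mM KPO4; cpd 10 min RT; +NADPH regen, 60 min RT; stop/detect 20 min; luminescence. Normalized to furafylline 57 uM = full inhibition.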
Cytochrome P450 1A2 (Homo sapiens), sequence (P05177 whole entry, looked up): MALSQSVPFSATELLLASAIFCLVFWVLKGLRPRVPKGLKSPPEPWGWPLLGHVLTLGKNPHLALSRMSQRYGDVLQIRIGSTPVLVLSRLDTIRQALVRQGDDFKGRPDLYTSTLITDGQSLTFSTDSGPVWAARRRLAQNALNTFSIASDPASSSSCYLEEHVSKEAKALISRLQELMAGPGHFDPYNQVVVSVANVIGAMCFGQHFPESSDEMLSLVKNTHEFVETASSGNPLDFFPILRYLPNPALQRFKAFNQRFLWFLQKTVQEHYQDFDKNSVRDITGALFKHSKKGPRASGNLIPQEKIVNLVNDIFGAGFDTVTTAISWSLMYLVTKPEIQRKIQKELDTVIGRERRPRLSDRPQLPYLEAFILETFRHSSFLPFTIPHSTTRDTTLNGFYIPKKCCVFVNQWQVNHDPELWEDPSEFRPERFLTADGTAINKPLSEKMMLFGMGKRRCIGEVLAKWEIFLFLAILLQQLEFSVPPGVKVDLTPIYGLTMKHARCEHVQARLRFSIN
The nature of assay [8]: NFAT Signaling Pathway (AID 444; active = well fitted curve in either direction with a large enough effect, not every such curve was filed as active;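 also: carbachol stimulus at about its EC50 of 1 µM final; % is scaled to controls: 0 for no effect and ±100 for the full control effect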). The following applies: Jurkat NFAT-bla M1, carbachol, beta-lactamase ratio, 5 h; at 7.69 µM (top of the series) unless noted. A digest of the protocol:
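Jurkat cells carrying an NFAT-driven β-lactamase reporter and co-transfected muscarinic M1 receptor were treated with compound plus carbachol (1 uM final, an EC50 level) for 5 h at 37 °C. CCF4 loading followed for 1 h at RT; 460/530 nm ratio gave %activity.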

Assay [9] can be described thus: Stat Signaling Pathway (AID 446; active = well fitted curve in either direction with a large enough effect, not every such curve was filed as active;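 also: ME-180 cervical cancer cells given 40 pM IL-6 alongside compound; SIE-controlled beta-lactamase reporter measured as 460/530 nm FRET emission ratio; % is scaled to controls: 0 for no effect and ±100 for the full control effect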). A digest of the protocol: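 Compound effects on IL-6-induced STAT reporter activity were measured in ME-180 cells. After overnight culture, cells were co-treated with 40 pM IL-6 for 5 hrs before beta-lactamase substrate loading at room temperature.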
Assay [10] concerns the target Glucocorticoid receptor (Homo sapiens) (UniProt P04150). The experiment in a line: GR-GFP Redistribution (AID 450;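 active = compounds whose dose series gives a full or clear partial fitted curve of increased nuclear translocation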; also: potency is read from the fitted curve at half-maximal effect). Conditions: U2OS GR-GFP nuclear translocation, laser cytometry, 2 h.
Assay [11] has the same target. Description: GR-EFC Redistribution (AID 451; calls by dose curve; also: potency is read from the fitted curve at half-maximal effect). Conditions: CHO-K1 GR-EFC translocation, beta-gal luminescence, 2 h. A digest of the protocol: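 CHO-K1 cells stably expressing nuclear-localized β-gal enzyme acceptor and GR fused C-terminally to the enzyme donor fragment; ligand-driven nuclear translocation restores β-gal by complementation. Compounds titrated up to 46 uM final, 2 h at 37 °C; luminescence read.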

Assay [12] has as its target Mitogen-activated protein kinase 10 (Mus musculus) (UniProt Q61831). Description: JNK3 AlphaScreen Assay (AID 530; active = well fitted curve in either direction with a large enough effect, not every such curve was filed as active;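 also: kinase came from lysate of stimulated human HepG2 cells; signal reports phosphorylation of biotinylated GST-cJun 1-79 at Ser73 with 10 µM ATP; % is scaled to controls: 0 for no effect and ±100 for the full control effect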). A digest of the protocol:
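Biotinylated GST-cJun(1-79) served as substrate for JNK3 in HepG2 lysates stimulated with IL-1beta and TNF-alpha. ATP was 10 uM final, pH 7.6. Ser73 phosphorylation was quantified by AlphaScreen (680 nm excitation).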

Assay [13] addresses Cytochrome P450 3A4 (Homo sapiens) (UniProt P08684). The experiment in a line: qHTS Assay for Activators of Cytochrome P450 3A4 (AID 885). Also: nearly all actives have a fitted effect of over 65% in size. The gist of the method: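 CYP3A4 activity: Luciferin-PPXE O-dealkylation, 25uM substrate, 200mM KPO4, RT throughout. Read-out is luciferase luminescence; higher values reflect activation.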
Assay [14] addresses Rap guanine nucleotide exchange factor 3 (Homo sapiens) (UniProt O95398). The experiment in a line: Counterscreen qHTS for antagonist of cAMP-regulated guanine nucleotide exchange factor 3 (EPAC1) (AID 1645888).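 Also: fluorescence loss as bound BODIPY-GDP is released from Rap1B; % of control where 0% means no effect.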 The gist of the method: as §1
Assay [15] concerns the target Cytochrome P450 3A4 (Homo sapiens) (UniProt P08684). Description: qHTS Assay for Inhibitors and Substrates of Cytochrome P450 3A4 (AID 884). Also: potency is read from the fitted curve at half-maximal effect; nearly all actives have a fitted effect of over 50% in size. A digest of the protocol:
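Luminescent readout of luciferin produced by CYP3A4 (20 nM) dealkylation of Luciferin-PPXE, 25 uM (its KM). NADPH-driven reaction ran 60 min at RT after 10 min compound preincubation; data scaled to 57 uM ketoconazole as 100% inhibition.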

Assay [16] is described as follows: Confirmation and Secondary Assay for Modulators of Hemoglobin Beta Chain Splicing at IVS2 654 locus (AID 910).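 Also: per-well total GFP intensity by laser scanning cytometry after 2-day treatment; % of control where 0% means no effect.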 The gist of the method: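 HeLa cells stably carrying EGFP interrupted by mutant beta-globin IVS2-654 intron (CMV-driven) were treated with compound for 2 days at 37C; corrected splicing was scored as total peak GFP intensity per well (488 nm excitation, 500-520 nm emission).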

The nature of assay [17]: Confirmation and Secondary Assay for Modulators of Hemoglobin Beta Chain Splicing at IVS2 705 locus (AID 930).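 Also: HeLa cells stably expressing the EGFP-705 splicing reporter; GFP fluorescence per well restored by corrected splicing of the IVS2-705 intron in EGFP; % of control where 0% means no effect.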 The gist of the method:
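Stable HeLa line with EGFP disrupted by mutant beta-globin intron 2 (705). Overnight attachment, then 2 days of compound at 37C, 5% CO2. Signal: peak GFP intensity summed over objects 5-250 µm.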

Assay [18] addresses 3',5'-cyclic-AMP phosphodiesterase 4B (Homo sapiens) (UniProt Q07343). The experiment in a line: qHTS Assay for Inhibitors of PDE-IV (AID 607; active = well fitted activation curve with a large enough effect in the main read-out, with a control signal flat, not every such curve was filed as active; also: % of control where 0% means no effect). The gist of the method: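 ACTOne HEK293 cells carry a modified cAMP-gated CNG channel and express endogenous PDE4; plated 1000 cells/well, compounds up to 22.9 uM final. Membrane-potential dye fluorescence (ex 535/em 590) was read; parental cells received 10 uM forskolin + 100 uM RO 20-1724.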

Values without a mark were called inactive. Records with an inconclusive call do not appear. Activity calls are given as the source filed them. Unless noted, calls follow the shape of the dose curve; as a rule, active = well fitted curve in the direction sought with a large enough effect; inconclusive = small, poorly fitted or top-dose-only effect, or another doubt; inactive = no such curve, though single readings can be large; an effect the other way counts as inactive or inconclusive. A value given as a limit tells only on which side of the number the result lay.

Glucocorticoid receptor (Homo sapiens), sequence (P04150 whole entry, looked up, the tested form may be a part): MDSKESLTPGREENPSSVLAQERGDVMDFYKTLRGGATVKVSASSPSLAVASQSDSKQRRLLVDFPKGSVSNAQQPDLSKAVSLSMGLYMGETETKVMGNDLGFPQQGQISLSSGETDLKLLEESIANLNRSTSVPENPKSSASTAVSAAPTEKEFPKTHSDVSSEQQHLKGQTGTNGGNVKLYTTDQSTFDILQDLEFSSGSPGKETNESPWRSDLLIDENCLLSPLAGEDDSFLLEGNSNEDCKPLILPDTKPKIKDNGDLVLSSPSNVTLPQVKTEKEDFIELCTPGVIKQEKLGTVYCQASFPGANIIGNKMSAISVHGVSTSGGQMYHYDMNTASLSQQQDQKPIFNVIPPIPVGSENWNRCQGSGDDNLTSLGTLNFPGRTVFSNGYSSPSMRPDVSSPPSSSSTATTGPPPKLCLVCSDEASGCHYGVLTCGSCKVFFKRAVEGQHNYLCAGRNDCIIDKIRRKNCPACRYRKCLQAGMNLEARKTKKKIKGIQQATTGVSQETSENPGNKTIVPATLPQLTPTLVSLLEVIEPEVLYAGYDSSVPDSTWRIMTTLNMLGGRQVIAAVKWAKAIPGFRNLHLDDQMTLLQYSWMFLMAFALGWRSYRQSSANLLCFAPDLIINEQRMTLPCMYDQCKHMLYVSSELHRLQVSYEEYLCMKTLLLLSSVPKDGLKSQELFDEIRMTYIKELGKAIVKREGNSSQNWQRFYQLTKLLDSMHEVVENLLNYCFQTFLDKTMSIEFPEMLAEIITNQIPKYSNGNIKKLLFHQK
Cytochrome P450 3A4 (Homo sapiens), sequence (P08684 whole entry, looked up): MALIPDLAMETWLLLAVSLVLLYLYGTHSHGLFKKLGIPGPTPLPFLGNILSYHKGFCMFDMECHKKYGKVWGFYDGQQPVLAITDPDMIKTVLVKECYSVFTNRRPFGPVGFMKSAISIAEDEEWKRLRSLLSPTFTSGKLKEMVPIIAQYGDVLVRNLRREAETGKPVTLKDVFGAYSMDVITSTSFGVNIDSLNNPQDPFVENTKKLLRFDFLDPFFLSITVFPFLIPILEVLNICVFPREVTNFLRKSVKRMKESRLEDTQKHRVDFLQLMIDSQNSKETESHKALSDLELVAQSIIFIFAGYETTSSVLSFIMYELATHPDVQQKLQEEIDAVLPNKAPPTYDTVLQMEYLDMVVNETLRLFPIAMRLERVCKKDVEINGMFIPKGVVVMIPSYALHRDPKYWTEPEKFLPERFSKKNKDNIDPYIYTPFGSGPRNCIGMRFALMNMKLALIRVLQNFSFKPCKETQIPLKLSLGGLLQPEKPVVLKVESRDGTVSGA
Lysosomal acid glucosylceramidase (Homo sapiens), sequence (P04062 whole entry, looked up): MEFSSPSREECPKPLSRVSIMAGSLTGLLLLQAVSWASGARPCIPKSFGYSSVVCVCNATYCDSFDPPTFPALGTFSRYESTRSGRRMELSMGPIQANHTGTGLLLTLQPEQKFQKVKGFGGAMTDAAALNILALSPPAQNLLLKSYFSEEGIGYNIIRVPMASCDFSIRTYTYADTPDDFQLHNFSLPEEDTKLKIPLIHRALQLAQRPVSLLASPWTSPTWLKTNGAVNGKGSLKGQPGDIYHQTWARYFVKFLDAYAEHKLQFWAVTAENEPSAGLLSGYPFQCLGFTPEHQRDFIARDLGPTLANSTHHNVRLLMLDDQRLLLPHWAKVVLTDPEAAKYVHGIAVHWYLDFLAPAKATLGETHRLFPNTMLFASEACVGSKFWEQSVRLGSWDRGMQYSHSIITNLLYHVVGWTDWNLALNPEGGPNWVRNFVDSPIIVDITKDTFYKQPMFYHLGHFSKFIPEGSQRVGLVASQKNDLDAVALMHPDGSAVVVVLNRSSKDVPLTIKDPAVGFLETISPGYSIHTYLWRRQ
3',5'-cyclic-AMP phosphodiesterase 4B (Homo sapiens), sequence (Q07343 whole entry, looked up): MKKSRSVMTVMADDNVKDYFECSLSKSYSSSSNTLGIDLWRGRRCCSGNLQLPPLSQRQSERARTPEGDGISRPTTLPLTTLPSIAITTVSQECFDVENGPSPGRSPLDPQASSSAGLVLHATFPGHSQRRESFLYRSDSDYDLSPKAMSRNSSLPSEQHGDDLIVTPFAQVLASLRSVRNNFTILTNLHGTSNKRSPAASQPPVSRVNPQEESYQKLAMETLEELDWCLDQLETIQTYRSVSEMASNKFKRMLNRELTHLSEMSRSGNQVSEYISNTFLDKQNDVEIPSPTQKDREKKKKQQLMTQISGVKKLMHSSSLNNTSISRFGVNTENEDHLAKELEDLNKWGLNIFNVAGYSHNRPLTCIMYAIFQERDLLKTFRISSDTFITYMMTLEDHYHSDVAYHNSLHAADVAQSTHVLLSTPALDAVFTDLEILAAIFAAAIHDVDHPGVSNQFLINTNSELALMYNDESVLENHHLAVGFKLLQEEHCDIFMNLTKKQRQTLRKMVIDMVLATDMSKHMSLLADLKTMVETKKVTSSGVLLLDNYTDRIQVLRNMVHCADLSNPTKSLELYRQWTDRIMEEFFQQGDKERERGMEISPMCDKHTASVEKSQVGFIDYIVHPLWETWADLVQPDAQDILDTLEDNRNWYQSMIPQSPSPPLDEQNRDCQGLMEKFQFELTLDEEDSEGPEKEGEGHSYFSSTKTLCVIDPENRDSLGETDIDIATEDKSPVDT

For `CCCC(=O)NC(c1ccc(C)cc1)c1ccc2cccnc2c1O` (stereo unspecified), the Potency result in [1] and in [3] was “inactive” each time. Also, the activation is 0% [at 17.1 µM, percent relative to cAMP agonist control] in assay [2] and 7.43% [at 30.8 µM] in [4].

On to `COCOCCn1cc(CN2CCS(=O)(=O)N(Cc3ccc(-c4ccc(F)cc4)cc3)C(CC(C)C)C2=O)nn1` (stereo unspecified), for which the Potency entry in assay [1], in [2] and in assay [4] was “inactive” throughout. In [3], the Potency was 8.49 µM (active).

For `O=C(O)c1cccc(Nc2ccc([N+](=O)[O-])c3nonc23)c1`, the Potency result in assay [1], in assay [2], in assay [3] and in assay [4] was “inactive” each time.

In the case of `CC(C)CCNC(=O)c1onc(CSc2ccccn2)c1C(=O)NCCC(C)C`, the Potency result in [1], in assay [2], in assay [3] and in [4] was “inactive” in each case.

Regarding `CCn1cc(CN2CCc3c([nH]c4ccccc34)C2c2cccc(OC)c2)c(C)n1` (stereo unspecified), the Potency entry in [1] and in assay [3] was “inactive” each time. Besides, the activation in [2] was -1.07% [at 17.1 µM, percent relative to cAMP agonist control]; in assay [4] it was 8.44% [at 30.8 µM].

As to `O=C(O)CN1C(=O)/C(=C\c2cccc(OCc3ccc(F)cc3)c2)SC1=S`, the Potency entry in assay [1] and in assay [3] was “inactive” throughout. The activation was 1.62% [at 17.1 µM, percent relative to cAMP agonist control] in assay [2] and 14.2% [at 30.8 µM] in [4].

Consider `Cc1cc(C)c(OCC(=O)N(Cc2ccco2)Cc2ccco2)c(C)c1`, for which the Potency result in assay [1], in assay [2], in [3] and in assay [4] was “inactive” each time.

For `C[C@H]1CN([C@@H](C)CO)S(=O)(=O)c2ccc(Br)cc2O[C@@H]1CN(C)Cc1ccccc1`, the Potency entry in assay [1], in assay [2] and in [4] was “inactive” each time. Moreover, the Potency in assay [3] is 23.9 µM (active).

For `CC(C)(C)c1ccc(C(=O)N2CCCC(c3nc4c(nnn4Cc4cccc(F)c4)c(=O)[nH]3)C2)cc1` (stereo unspecified), the Potency entry in [1], in [2] and in assay [4] was “inactive” in each case. Besides, the outcome in [3] is “inactive [at 12.7 µM]”.

For `CCCc1nc2ccc(C(=O)OC)cn2c1Cc1ccccc1C(F)(F)F`, the Potency result in assay [1], in [2] and in assay [4] was “inactive” throughout. Besides, in assay [3], the Potency is 30.1 µM (active).

In the case of `CCCc1[nH]c2ccc(C(=O)OC)cc2c1CCC`, the Potency result in assay [1], in assay [2] and in [4] was “inactive” in each case. For the same compound, the Potency in assay [3] is 19 µM (active).

For `CC(=O)N(CCC(c1ccco1)C(C)C)Cc1ccc(Cl)cc1` (stereo unspecified), the Potency result in assay [1], in assay [2], in assay [3] and in assay [4] was “inactive” each time.

As to `C=CCNC(=O)c1oc2ccc(S(=O)(=O)N(CC)CC)cc2c1C`, the Potency entry in assay [1], in assay [2], in [3] and in assay [4] was “inactive” each time.

Consider `CN(C)c1ncc2ncc(=O)n(Cc3cccs3)c2n1`, for which the Potency in assay [5] is over 11.4 µM; in assay [7] it was 1.58 µM (active); in assay [10], over 9.22 µM; in [11], over 46 µM; in assay [3], 39.3 µM (active). Further, the activity change, negative = inhibition in assay [6] was -12.8%; in [8] it was -18.4%. In addition, the compound was called inactive in [9] and in [13]. For the same compound, the Potency result in assay [12], in assay [1] and in assay [2] was “inactive” each time.

Regarding `COc1ccc(-c2nc3ccccc3nc2-c2ccccc2)cc1`, the Potency result in [1], in assay [2] and in assay [14] was “inactive” each time.

Consider `COc1ccc(-c2nn3c(-c4cccc(C)c4)nnc3s2)cc1OC`, for which the Potency entry in [1], in assay [2] and in assay [14] was “inactive” each time.

Turning to `O=c1c(O)c(-c2ccccc2)oc2ccc3occc3c12`, the Potency is 3.16 µM (active) in assay [15] and 5.55 µM (active) in assay [3]. Further, the outcome in [13] was inactive. Besides, the Potency result in assay [16], in assay [17], in [1] and in assay [2] was “inactive” in each case.

`Nc1cc(OC(=O)c2cccs2)nn1S(=O)(=O)c1ccc(F)cc1`: the Potency entry in assay [1], in assay [2] and in [4] was “inactive” throughout. In addition, the Potency in assay [3] is 84.9 µM (active).

In the case of `CC1CN(C(=O)c2ccc(-c3cccc(C(F)(F)F)c3)o2)CC(C)O1` (stereo unspecified), the Potency entry in assay [1] and in [3] was “inactive” each time. Also, the activation in [2] was 6.74% [at 17.1 µM, percent relative to cAMP agonist control]; in assay [4] it was 1.55% [at 30.8 µM].

`CC(C)=CCc1c2c(c3occ(-c4ccc(O)cc4)c(=O)c3c1O)C=CC(C)(C)O2`: the result in assay [13] was inactive. Besides, the Potency entry in assay [16], in [17], in assay [1], in [2] and in assay [3] was “inactive” in each case.

In the case of `OC(c1ccccc1)(c1nc(-c2cccc(C(F)(F)F)c2)cs1)C(F)(F)F` (stereo unspecified), the Potency result in [1], in [2], in [3] and in assay [4] was “inactive” each time.

`CCOc1ccc2nc3cc(N=Nc4ccc(N)nc4N)ccc3c(N)c2c1`: the Potency was over 11.4 µM in assay [5], 0.794 µM (active) in [7], over 46 µM in assay [10] and over 9.22 µM in [11]. Further, the activity change, negative = inhibition is 4.95% in assay [6] and -7.05% [at 11.4 µM] in assay [12]. Further, in assay [9], the compound was called inactive. Moreover, the Potency entry in assay [18], in [1] and in [3] was “inactive” in each case. In assay [2], the activation was 2.08% [at 17.1 µM, percent relative to cAMP agonist control].
